Data as given in PubChem BioAssay AID1159580 (chemical genetic matrix, 2015).
About 2,000 (36%) of roughly 5,500 compounds were called active. About 18% were inconclusive and are not listed. Cut-off read from the data, not from the text of the source: active = normalized growth mostly below about 0.91 (no sharp cut-off); inconclusive = no clear call, values can overlap the other calls; inactive = mostly above about 0.92. The list shows a part of the results.

Assay: chemical genetic growth profiling, strain panel (AID 1159580);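 note: tested at 20 µM; growth read once vehicle control cultures reached saturation at 30 °C; 1 = growth at the plate median or of vehicle wells; lower values mean less growth of the strain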
Details: S. cerevisiae deletion strains, growth OD
[1] = locus YDL101C, strain DUN1, hits give low values
[2] = locus YHR030C, strain SLT2, hits give low values

Measured: normalized growth

N#C/C(=C\C=C\c1ccccc1)c1nc2ccccc2[nH]1
active: [2] 0.673 | locus YLR113W, strain HOG1, hits give low values 0.658 | locus YPL256C, strain CLN2, hits give low values 0.767
inactive: locus YAR019C, strain CDC15, hits give low values 0.958 | locus YBL105C, strain PKC1, hits give low values 0.969 | locus YBR135W, strain CKS1, hits give low values 0.944 | locus YBR136W, strain MEC1, hits give low values 0.962 | locus YBR160W, strain CDC28, hits give low values 0.962 | locus YDL017W, strain CDC7, hits give low values 0.961 | locus YDL028C, strain MPS1, hits give low values 0.962 | [1] 0.973 | locus YDL108W, strain KIN28, hits give low values 0.968 | locus YDL132W, strain cdc53, hits give low values 0.964 | locus YDL214C, strain PRR2, hits give low values 0.864 | locus YDR052C, strain DBF4, hits give low values 0.966 | locus YDR054C, strain cdc34, hits give low values 0.955 | locus YDR226W, strain ADK1, hits give low values 0.962 | locus YDR477W, strain SNF1, hits give low values 0.823 | locus YER123W, strain YCK3, hits give low values 0.878 | locus YER133W, strain GLC7, hits give low values 0.834 | locus YFL009W, strain cdc4, hits give low values 0.964 | locus YFL029C, strain CAK1, hits give low values 0.958 | locus YFR003C, strain YPI1, hits give low values 0.976 | locus YFR019W, strain FAB1, hits give low values 0.966 | locus YFR028C, strain CDC14, hits give low values 0.956 | locus YGR040W, strain KSS1, hits give low values 0.83 | locus YGR052W, strain FMP48, hits give low values 0.916 | locus YGR092W, strain DBF2, hits give low values 0.829 | locus YHR079C, strain IRE1, hits give low values 0.848 | locus YHR082C, strain KSP1, hits give low values 0.819 | locus YHR205W, strain SCH9, hits give low values 0.818 | locus YIL147C, strain SLN1, hits give low values 0.967 | locus YJL095W, strain BCK1, hits give low values 0.729 | locus YJL128C, strain PBS2, hits give low values 0.957 | locus YJL157C, strain FAR1, hits give low values 0.886 | locus YJR016C, strain ILV3, hits give low values 0.958 | locus YJR066W, strain TOR1 (second series), hits give low values 0.871 | locus YJR066W, strain TOR1, hits give low values 0.791 | locus YKL048C, strain ELM1, hits give low values 0.904 | locus YKL067W, strain YNK1, hits give low values 0.898 | locus YKL101W, strain HSL1, hits give low values 0.882 | locus YKL193C, strain SDS22, hits give low values 0.95 | locus YKL203C, strain TOR2, hits give low values 0.878 | locus YLR133W, strain CKI1, hits give low values 0.891 | locus YLR403W, strain SFP1, hits give low values 0.86 | locus YML070W, strain DAK1, hits give low values 0.864 | locus YMR001C, strain CDC5, hits give low values 0.956 | locus YMR205C, strain PFK2 (second series), hits give low values 0.901 | locus YMR277W, strain FCP1, hits give low values 0.955 | locus YNL006W, strain LST8, hits give low values 0.96 | locus YNL020C, strain ARK1, hits give low values 0.896 | locus YNL161W, strain CBK1, hits give low values 0.956 | locus YNL183C, strain NPR1, hits give low values 0.793 | locus YNL207W, strain RIO2, hits give low values 0.946 | locus YNL222W, strain SSU72, hits give low values 0.957 | locus YNL307C, strain MCK1 (second series), hits give low values 0.866 | locus YOL078W, strain AVO1, hits give low values 0.954 | locus YOL136C, strain PFK27, hits give low values 0.885 | locus YOR061W, strain CKA2, hits give low values 0.908 | locus YOR119C, strain RIO1, hits give low values 0.875 | locus YOR231W, strain MKK1, hits give low values 0.828 | locus YOR329C, strain SCD5, hits give low values 0.976 | locus YPL031C, strain PHO85, hits give low values 0.824 | locus YPL153C, strain RAD53, hits give low values 0.855 | locus YPL204W, strain HRR25, hits give low values 0.827 | locus YPL209C, strain IPL1, hits give low values 0.963 | locus YPR025C, strain CCL1, hits give low values 0.952 | locus YPR106W, strain ISR1, hits give low values 0.965 | locus YPR111W, strain DBF20, hits give low values 0.944 | strain NNK1, hits give low values 0.942 | strain TSCII, hits give low values 0.952

COc1ccc(/C=N\NC(=O)CC#N)cc1OC
inactive: locus YAL013W, strain DEP1, hits give low values 1 | locus YBR229C, strain ROT2, hits give low values 1 | [1] 1.04 | locus YDL134C, strain PPH21, hits give low values 0.999 | locus YDR150W, strain NUM1, hits give low values 1.04 | locus YEL061C, strain CIN8, hits give low values 0.985 | locus YGR078C, strain PAC10, hits give low values 0.998 | locus YGR229C, strain SMI1, hits give low values 1 | [2] 1.05 | locus YHR087W, strain rtc3, hits give low values 0.996 | locus YJR043C, strain POL32, hits give low values 1.01 | locus YJR075W, strain HOC1, hits give low values 1.01 | locus YKL190W, strain CNB1, hits give low values 1 | locus YLR039C, strain RIC1, hits give low values 1 | locus YLR058C, strain SHM2 (second series), hits give low values 1.04 | locus YLR085C, strain ARP6, hits give low values 0.957 | locus YLR262C, strain YPT6, hits give low values 1.01 | locus YML094W, strain GIM5, hits give low values 0.998 | locus YMR219W, strain ESC1, hits give low values 0.997 | locus YMR263W, strain SAP30, hits give low values 1.04 | locus YNL128W, strain TEP1, hits give low values 1.01 | locus YNL153C, strain GIM3, hits give low values 1.03 | locus YNL298W, strain CLA4 (second series), hits give low values 1.02 | locus YNL322C, strain KRE1, hits give low values 1 | locus YNR030W, strain Alg12, hits give low values 0.998 | locus YPL055C, strain LGE1, hits give low values 1.15 | locus YPL241C, strain CIN2, hits give low values 1.01 | locus YPR135W, strain CTF4, hits give low values 1.29
